This is part of a sample that, as a whole, favours compounds with a hit. Of some 83,000 tested, about 20% had one in any assay.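 Assay: single dose, 48 h. Readout: percent growth (0 = no net growth; negative = cell death). Active: <10.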 A number with no mark means an inactive call. Activity calls are given as the source filed them.
How the values were obtained:
Test in all cases: NCI-60 one-dose screen, 48 h (100 = growth as untreated, 0 = no growth, -100 = all killed)
Details in all cases: 10 µM unless noted
SNB-75 CNS = test system: SNB-75 CNS
SNB-19 CNS = test system: SNB-19 CNS
U251 CNS = test system: U251 CNS
PC-3 prostate = test system: PC-3 prostate
SK-MEL-5 melanoma = test system: SK-MEL-5 melanoma
UACC-62 melanoma = test system: UACC-62 melanoma
LOX IMVI melanoma = test system: LOX IMVI melanoma
SK-MEL-28 melanoma = test system: SK-MEL-28 melanoma
HT29 colon = test system: HT29 colon

Q: Which growth (SNB-75 CNS) does the source give for `COc1cc(NC(C)CCCN)c2nc(C)ccc2c1Oc1ccc(F)cc1` (stereo unspecified) here?
A: Its growth is 64.6%.

Q: What about the growth (SNB-19 CNS) of the same compound?
A: Its growth is 78.8%.

Q: What about the growth (U251 CNS) of the same compound?
A: The growth was 73.2%.

Q: What about the growth (PC-3 prostate) of the same compound?
A: The growth was 63.9%.

Q: What about the growth (SK-MEL-5 melanoma) of the same compound?
A: Its growth is 86.2%.

Q: What about the growth (UACC-62 melanoma) of the same compound?
A: The growth was 81.9%.

Q: And the growth (LOX IMVI melanoma)?
A: The growth was 51%.

Q: And the growth (SK-MEL-28 melanoma)?
A: The growth was 97.8%.

Q: For `O=c1ncc(-c2ccc(C(F)(F)F)cc2)c(NC2CCCCCC2)[nH]1`, which growth (HT29 colon) is on record?
A: The growth was 56.5%.

Q: What about the growth (SNB-75 CNS) of the same compound?
A: The growth was 87%.

Q: And the growth (SNB-19 CNS)?
A: The growth was 54.9%.

Q: What about the growth (PC-3 prostate) of the same compound?
A: Its growth is 25.7%.

Q: And the growth (SK-MEL-5 melanoma)?
A: Its growth is 20.9%.

Q: What about the growth (UACC-62 melanoma) of the same compound?
A: Its growth is 29.6%.

Q: And the growth (LOX IMVI melanoma)?
A: The growth was 57.9%.

Q: What about the growth (SK-MEL-28 melanoma) of the same compound?
A: The growth was 49.3%.

Q: What does the source list for `O=C(COc1ccc(/C=C2\Oc3ccc4ccccc4c3C2=O)cc1)c1ccc([N+](=O)[O-])cc1`?
A: growth (SNB-75 CNS): 91.3%; growth (SNB-19 CNS): 94.6%; growth (U251 CNS): 94.4%; growth (PC-3 prostate): 86.8%; growth (UACC-62 melanoma): 91.7%; growth (LOX IMVI melanoma): 35.5%; growth (SK-MEL-28 melanoma): 106%

Q: With `NC(=O)c1cc(Cl)ccc1NC(=O)c1ccccc1-c1ccccc1` as the compound, how does the growth (SNB-75 CNS) read?
A: Its growth is -5.88% (active).

Q: What about the growth (SNB-19 CNS) of the same compound?
A: Its growth is 31.9%.

Q: What about the growth (U251 CNS) of the same compound?
A: The growth was 21.4%.

Q: What about the growth (PC-3 prostate) of the same compound?
A: The growth was 23.5%.

Q: What about the growth (SK-MEL-5 melanoma) of the same compound?
A: Its growth is 26.4%.

Q: What about the growth (UACC-62 melanoma) of the same compound?
A: The growth was 18.6%.

Q: And the growth (LOX IMVI melanoma)?
A: Its growth is 28.9%.

Q: And the growth (SK-MEL-28 melanoma)?
A: Its growth is 41.5%.

Q: For `C1CCC(C(CC2CCCCN2)C2CCCCC2)CC1` (stereo unspecified), which growth (HT29 colon) is on record?
A: The growth was -53.8% (active).

Q: What about the growth (SNB-75 CNS) of the same compound?
A: The growth was 7.79% (active).

Q: What about the growth (SNB-19 CNS) of the same compound?
A: Its growth is 13.2%.

Q: And the growth (U251 CNS)?
A: Its growth is -61.3% (active).

Q: What about the growth (PC-3 prostate) of the same compound?
A: The growth was 23.9%.

Q: And the growth (SK-MEL-5 melanoma)?
A: Its growth is -94.3% (active).

Q: What about the growth (UACC-62 melanoma) of the same compound?
A: Its growth is -7.18% (active).

Q: And the growth (LOX IMVI melanoma)?
A: Its growth is -95.5% (active).

Q: What about the growth (SK-MEL-28 melanoma) of the same compound?
A: Its growth is -84.8% (active).

Q: For `COc1ccc(NC(=O)c2ccccc2-c2ccccc2)c(C(N)=O)c1`, which growth (HT29 colon) is on record?
A: The growth was 11.4%.

Q: And the growth (SNB-75 CNS)?
A: Its growth is -10.7% (active).

Q: And the growth (SNB-19 CNS)?
A: The growth was 39.8%.

Q: What about the growth (U251 CNS) of the same compound?
A: The growth was 45.9%.

Q: What about the growth (PC-3 prostate) of the same compound?
A: Its growth is 32.8%.

Q: What about the growth (SK-MEL-5 melanoma) of the same compound?
A: The growth was 29.7%.

Q: And the growth (UACC-62 melanoma)?
A: The growth was 55.7%.

Q: What about the growth (LOX IMVI melanoma) of the same compound?
A: The growth was 36.9%.

Q: And the growth (SK-MEL-28 melanoma)?
A: Its growth is 59.7%.

Q: `Cc1cn(C(C=O)OC(C=O)CO)c(=O)[nH]c1=O` (stereo unspecified) was tested. Which growth (HT29 colon) did it give?
A: Its growth is 110%.

Q: And the growth (SNB-75 CNS)?
A: Its growth is 75.1%.

Q: What about the growth (SNB-19 CNS) of the same compound?
A: The growth was 101%.

Q: And the growth (PC-3 prostate)?
A: The growth was 102%.

Q: What about the growth (SK-MEL-5 melanoma) of the same compound?
A: The growth was 105%.

Q: And the growth (UACC-62 melanoma)?
A: Its growth is 106%.

Q: And the growth (LOX IMVI melanoma)?
A: Its growth is 103%.

Q: And the growth (SK-MEL-28 melanoma)?
A: Its growth is 99.1%.

Q: Which results are given for `COc1cc2c(cc1OC)C(=O)/C(=C/c1cccc(OCC(=O)c3ccccc3)c1)C2`?
A: growth (HT29 colon): 42.1%; growth (SNB-75 CNS): 85.2%; growth (SNB-19 CNS): 93.3%; growth (U251 CNS): 74.2%; growth (PC-3 prostate): 62%; growth (SK-MEL-5 melanoma): 67.6%; growth (UACC-62 melanoma): 68.1%; growth (LOX IMVI melanoma): 72.3%; growth (SK-MEL-28 melanoma): 107%

Q: Which growth (HT29 colon) does the source give for `CCCCc1ccc(C(N)=O)nc1` here?
A: The growth was 109%.

Q: And the growth (SNB-75 CNS)?
A: Its growth is 79.2%.

Q: What about the growth (SNB-19 CNS) of the same compound?
A: The growth was 102%.

Q: And the growth (U251 CNS)?
A: The growth was 100%.

Q: What about the growth (PC-3 prostate) of the same compound?
A: Its growth is 98.7%.

Q: What about the growth (SK-MEL-5 melanoma) of the same compound?
A: The growth was 101%.

Q: And the growth (UACC-62 melanoma)?
A: Its growth is 93.1%.

Q: And the growth (LOX IMVI melanoma)?
A: The growth was 89%.

Q: What about the growth (SK-MEL-28 melanoma) of the same compound?
A: The growth was -97.1% (active).

Q: With `OCc1n(Cc2ccc3ccccc3c2)cc[n+]1Cc1ccc2ccccc2c1` as the compound, how does the growth (HT29 colon) read?
A: The growth was 36.6%.

Q: And the growth (SNB-75 CNS)?
A: Its growth is 34.8%.

Q: What about the growth (SNB-19 CNS) of the same compound?
A: Its growth is 44.5%.

Q: And the growth (PC-3 prostate)?
A: The growth was 37.8%.

Q: What about the growth (SK-MEL-5 melanoma) of the same compound?
A: Its growth is -28% (active).

Q: And the growth (UACC-62 melanoma)?
A: The growth was 12.8%.

Q: And the growth (LOX IMVI melanoma)?
A: The growth was 45.4%.

Q: And the growth (SK-MEL-28 melanoma)?
A: Its growth is 24.9%.

Q: With `O=C(Nc1cccc(Cl)c1)Nc1cccc(Cl)c1` as the compound, how does the growth (HT29 colon) read?
A: Its growth is 82.1%.

Q: And the growth (SNB-75 CNS)?
A: Its growth is 94.7%.

Q: And the growth (PC-3 prostate)?
A: Its growth is 26.8%.

Q: And the growth (SK-MEL-5 melanoma)?
A: The growth was 79.2%.

Q: And the growth (UACC-62 melanoma)?
A: The growth was 43.7%.

Q: What about the growth (LOX IMVI melanoma) of the same compound?
A: The growth was 89.1%.

Q: And the growth (SK-MEL-28 melanoma)?
A: Its growth is 95%.

Q: `COc1cc(/C=C/c2cc(/C=C/c3ccc(O)c(OC)c3)n(C(=O)c3ccc(Cl)cc3)n2)ccc1O` was tested. Which growth (SNB-75 CNS) did it give?
A: The growth was -2.93% (active).

Q: What about the growth (SNB-19 CNS) of the same compound?
A: Its growth is 45.6%.

Q: And the growth (U251 CNS)?
A: Its growth is 16.8%.

Q: What about the growth (PC-3 prostate) of the same compound?
A: The growth was 4.59% (active).

Q: What about the growth (SK-MEL-5 melanoma) of the same compound?
A: The growth was -32.4% (active).

Q: And the growth (UACC-62 melanoma)?
A: The growth was 22.5%.

Q: And the growth (LOX IMVI melanoma)?
A: The growth was 13.9%.

Q: What about the growth (SK-MEL-28 melanoma) of the same compound?
A: The growth was 19.5%.

Q: What does the source list for `N#Cc1c(-c2ccccc2)cc(-c2ccccc2)n(CCCC(=O)O)c1=O`?
A: growth (HT29 colon): 103%; growth (SNB-19 CNS): 98.7%; growth (U251 CNS): 93.3%; growth (PC-3 prostate): 109%; growth (SK-MEL-5 melanoma): 93.5%; growth (UACC-62 melanoma): 91%; growth (LOX IMVI melanoma): 95.4%; growth (SK-MEL-28 melanoma): 108%

Q: How did the growth (HT29 colon) turn out when `COc1cc(/C=C/C(=O)c2c(C)n([O-])c3ccc(Cl)cc3[n+]2=O)cc(OC)c1OC` was run?
A: The growth was 102%.

Q: And the growth (SNB-75 CNS)?
A: The growth was 75.8%.

Q: What about the growth (SNB-19 CNS) of the same compound?
A: The growth was 83.1%.

Q: And the growth (U251 CNS)?
A: Its growth is 80.1%.

Q: And the growth (PC-3 prostate)?
A: Its growth is 89.5%.

Q: And the growth (SK-MEL-5 melanoma)?
A: Its growth is 47%.

Q: What about the growth (UACC-62 melanoma) of the same compound?
A: The growth was 82.9%.

Q: And the growth (LOX IMVI melanoma)?
A: Its growth is 68.9%.

Q: What about the growth (SK-MEL-28 melanoma) of the same compound?
A: Its growth is 84%.

Q: Which growth (HT29 colon) does the source give for `Cc1cnc2nc(-c3ccc(N(C)C)cc3)cn2c1` here?
A: The growth was 112%.

Q: What about the growth (SNB-75 CNS) of the same compound?
A: The growth was 133%.

Q: And the growth (SNB-19 CNS)?
A: Its growth is 107%.

Q: What about the growth (U251 CNS) of the same compound?
A: The growth was 110%.

Q: And the growth (PC-3 prostate)?
A: Its growth is 121%.

Q: What about the growth (UACC-62 melanoma) of the same compound?
A: The growth was 96%.

Q: And the growth (LOX IMVI melanoma)?
A: Its growth is 106%.

Q: And the growth (SK-MEL-28 melanoma)?
A: Its growth is 123%.

Q: `CCN(CC)c1ccc(N=C2C=CC(=O)C=C2NC(C)=O)cc1` was tested. Which growth (HT29 colon) did it give?
A: Its growth is 104%.

Q: What about the growth (SNB-75 CNS) of the same compound?
A: Its growth is 96.7%.

Q: What about the growth (SNB-19 CNS) of the same compound?
A: The growth was 116%.

Q: What about the growth (U251 CNS) of the same compound?
A: Its growth is 87.9%.

Q: What about the growth (PC-3 prostate) of the same compound?
A: The growth was 83.6%.

Q: And the growth (SK-MEL-5 melanoma)?
A: The growth was 88.5%.

Q: And the growth (UACC-62 melanoma)?
A: Its growth is 93.2%.

Q: And the growth (LOX IMVI melanoma)?
A: The growth was 80.8%.

Q: What about the growth (SK-MEL-28 melanoma) of the same compound?
A: Its growth is 127%.

Q: Which growth (HT29 colon) does the source give for `CC1CN(/N=C/c2ccc([N+](=O)[O-])o2)C(=N)O1` (stereo unspecified) here?
A: The growth was 108%.

Q: And the growth (SNB-75 CNS)?
A: Its growth is 105%.

Q: And the growth (SNB-19 CNS)?
A: The growth was 99.7%.

Q: And the growth (U251 CNS)?
A: The growth was 101%.

Q: And the growth (PC-3 prostate)?
A: Its growth is 89.5%.

Q: And the growth (SK-MEL-5 melanoma)?
A: The growth was 93.4%.

Q: And the growth (UACC-62 melanoma)?
A: Its growth is 92.7%.

Q: And the growth (LOX IMVI melanoma)?
A: The growth was 95.4%.

Q: What about the growth (SK-MEL-28 melanoma) of the same compound?
A: The growth was 115%.
